Measurements from PubChem BioAssay AID889 (National Center for Advancing Translational Sciences (NCATS), 2007).
Hit rate of the full screen: of about 75,000 compounds, about 15 (0.02%) were called active. About 3% were inconclusive and are not listed. This is one part of a sample in which actives are shown more often than they occur. The call rests on the fitted dose curve; in most records, active means well fitted inhibition curve with a large enough effect in the main read-out, with a control signal flat (not every such curve was filed as active); inconclusive means small, poorly fitted or top-dose-only effect, or a change in a side signal; inactive means flat fitted curve, though single readings scatter.

molecular target: Caspase-7 (Homo sapiens) (UniProt P55210); assay: qHTS Assay for Allosteric/Competitive Inhibitors of Caspase-7; conditions: recombinant caspase-7, Ac-DEVD-AFC fluorescence rate; series mostly up to 57.5 µM; further: % of control where 0% means no effect
Sequence (P55210 24-198 limits assumed): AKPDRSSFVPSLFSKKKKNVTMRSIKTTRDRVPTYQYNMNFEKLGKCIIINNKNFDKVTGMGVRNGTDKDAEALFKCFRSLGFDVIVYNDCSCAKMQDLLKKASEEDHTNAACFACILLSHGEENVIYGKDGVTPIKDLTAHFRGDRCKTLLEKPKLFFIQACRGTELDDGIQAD
Sequence (P55210 207-303 limits assumed): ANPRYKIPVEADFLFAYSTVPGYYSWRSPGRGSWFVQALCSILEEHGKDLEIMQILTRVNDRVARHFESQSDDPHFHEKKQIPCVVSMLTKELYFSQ
Text: NIH Molecular Libraries Screening Centers Network [MLSCN]
NIH Chemical Genomics Center [NCGC]
PI Name: Dr. James Wells,
Dr. Enrique Perez-Paya, Dr.Janice Williams, Dr. Dennis Wolan, a person
The caspases (Cysteine Aspartyl Protease) comprise a related family of 14 dimeric proteases that are critical mediators of apoptosis (programmed cell death) and inflammation. The caspases represent an important class of drug targets for stroke, ischemia, cancer and inflammatory diseases. […] One goal of this project was to identify compounds that act as allosteric inhibitors via stabilizing the procaspase form of the enzyme. Previous work in Well's laboratory has shown that such allosteric inhibitors can be identified and these act by binding at the dimer interface of enzyme (Hardy, Lam et al., 2004).
The biochemical assay was configured using purified caspase 7 at a high enzyme concentration to promote formation of the homodimers and thus facilitate the identification of allosteric inhibitors. The overall goal was to identify reversible inhibitors with better drug-like properties than the currently available set of aspartyl-containing peptidomimetics that covalently bind the active site. Caspase 7 was assayed using the profluorescent substrate Ac-DEVD-AFC. After initiation of the assay with substrate the plates were rapidly read using an automated robotic system (Kalypsys, Inc.) to maintain consistent timing. A kinetic mode of detection was used where the initial rate was collected (estimated final product formation was ~10%). Compounds were screened as a concentration-titration series that ranged from 57 uM to 0.7 nM. Below is the protocol used for caspase 7.
NCGC Assay Protocol Summary:
Caspase 7 was prepared in buffer (50 mM HEPES pH 7.5, 50 mM KCl, 200 mM NaCl, 10 mM DTT, 0.1% CHAPS) at a concentration of 66.6 nM and 3 uL was dispensed to all wells using black solid Kalypsys 1536-well plates. 20 nL of DMSO containing compounds was added using a pin-tool (Kalypsys Inc.) to columns 5-48. Then 20 nL of DMSO solution from a control plate was added to columns 1-4. Controls were: Column 1, 16 point titration with each concentration in duplicate (1:1 dilutions in DMSO; final starting concentration was 57 uM) of the caspase 7 inhibitor Ac-DEVD-CHO (Alexis Biochemicals); Column 2, a 16 point titration with each concentration in duplicate of the free AFC fluorophore prepared in DMSO (Alexis Biochemicals), final starting was 40 uM; Column 3 neutral (DMSO only) control; Column 4: DMSO alone, to serve as a negative control (no substrate was added). Then 1 uL of 20 uM the substrate Ac-DEVD-AFC (Alexis Biochemicals) prepared in the same buffer was dispensed to all wells except columns 2 and 4 and the plates were immediately transferred (< 1 min) to the Viewlux. The plates were then exposed using 405 nm excitation/520 nm emission filters for 4 sec and read at 20 sec intervals for 3 min. Final enzyme concentration was 50 nM and the final substrate concentration was 5 uM.
Concentration-response curves were fitted to the data calculated from slope of the linear regression of fluorescent intensity versus time (the rate). The concentration-effect curves were then classified based on curve quality (r2), response magnitude and degree of measured activity. […] Inconclusive compounds had appreciable concentration-dependent effects on both the measured rate and the interpolated basal fluorescence intensity at the start of the reaction but where the basal fluorescent intensity was marginal (e.g. < 10-fold). Inconclusive compounds also encompass highly fluorescent compounds (>100-fold increases in fluorescent intensities values relative to controls) where artificial concentration-dependent decreases in the rate occurred at high compound concentrations due to fluorescent interferences.
Keywords: Caspase 7, proteases, profluorescent, MLSMR, MLSCN, NIH Roadmap, qHTS, NCGC

Activity change, negative = inhibition, inactive:
CCOC(=O)N1CCN(C(=O)CSc2nnc(-c3c[nH]c4ccccc34)n2CCOC)CC1
Cn1c(=S)c2[nH]c(SCCCc3ccccc3)nc2n(C)c1=O 0.0837% [at 11.5 µM]
CCC1=C(OC(=O)N(CC)CC)N2C(=O)OC(=NCC3CC3)[C@]2(C)[C@H]2C1=CC[C@H]1C(=O)N(CC(=O)OC)C(=O)[C@H]12
CC1CSc2nnc(CCc3ccccc3)n21 (stereo not drawn)
CC(=O)N1CCC2(CCCN(c3ncccn3)C2)CC1
Cc1cc(C)cc(N(CC(=O)Nc2c(C)n(C)n(-c3ccccc3)c2=O)S(C)(=O)=O)c1
Cc1ccccc1CN1CCN(CC(=O)NCc2ccccn2)C1=O
O=c1c(O)c(-c2ccc(O)cc2)oc2ccccc12
COc1cccc(Cn2c(=O)c(C)nc3cnc(Oc4ccccc4)nc32)c1
CC12CN3CC(C)(CN(C1)C3c1ccc(Cl)cc1Cl)C2=O (stereo not drawn)
CC(C)C(N)C(=O)OCCOCn1cnc2c(=O)[nH]c(N)nc21 (stereo not drawn)
CCN(CC)C(=O)CSc1nnc(-c2ccc(S(=O)(=O)NCc3ccccc3Cl)cc2)o1
CCC1Oc2ccc(Cl)cc2N(CC(=O)O)C1=O (stereo not drawn)
CC1CCCC(NC(=O)CN2CCN(Cc3ccc(Cl)cc3)C2=O)C1C (stereo not drawn)
O=C1NS(=O)(=O)c2ccccc21
O=NO
O=C(Cc1cccs1)N1CCCC(c2nc(-c3ccc(S(=O)(=O)N4CCCC4)cc3)no2)C1 (stereo not drawn)
CC1CCCCN1CCCNC(=O)c1ccc(-n2c(=O)c(=O)[nH]c3ccccc32)cc1 (stereo not drawn)
NC(=O)C1CCN(C(=O)c2ccc(C(F)(F)F)cc2)CC1
CN(C)CCc1c[nH]c2ccc(Cn3cncn3)cc12
CCOC(=O)c1[nH]c2c(c1C)C(=O)CC(c1ccc(N(C)C)cc1)C2 (stereo not drawn)
CC1O[C@@H](Oc2c(-c3ccc(O)c(O)c3)oc3cc(O)cc(O)c3c2=O)C(O)C(O)C1O (stereo partly drawn)
CCOc1ccc(Cn2c(SCCCCC#N)nc3c2c(=O)n(C)c(=O)n3C)cc1OCC
COC(=O)c1ccc(N(CC(=O)NC2CCCC2)C(=O)CNC(=O)c2ccco2)cc1
C[N+](C)(C)CCNC(=O)c1c(O)c2c([nH]c1=O)CCCC2
CCOC(=O)N1CCC(O)(c2cc(C)c(C)cc2C)CC1
CC(=O)OC1CCC2(O)CC1(C)CCC1C2CC1(C)C (stereo not drawn)
C=CCn1c(COc2ccccc2F)nnc1SCC(=O)N1CC(=O)Nc2ccccc21
CCOC(=O)c1[nH]cnc1C(=O)NC1CCCCC1
Cc1onc(-c2ccccc2Cl)c1C(=O)NCCn1ccc2ccccc21
COc1cc(OC)c(C(=O)Nc2ccc(N(C)C)cc2)cc1OC
COc1ccc(Cn2c(=O)sc3ccccc32)cc1OC
Fc1ccc(-c2nnc3sc(-c4ccc5c(c4)OCO5)nn23)cc1
CCCN1C(=O)C(NS(=O)(=O)c2ccc(N)cc2)(C(F)(F)F)C(C(=O)OC)=C1C (stereo not drawn)
Cn1c2c(c(=O)n(C)c1=O)C(c1ccc(O)cc1)Nc1ccccc1O2 (stereo not drawn)
COc1ccc(C(=O)CSc2nccc(=O)[nH]2)cc1
CCCn1c(SCC(=O)Nc2cccc(C(=O)OCC)c2)nnc1-c1ccoc1C
Oc1cc(O)c2c(c1)OC(c1ccc(O)c(O)c1)C(O)C2 (stereo not drawn)
BrC1C(Br)C(Br)C(Br)C(Br)C1Br (stereo not drawn)
Cc1cc(C(=O)COC(=O)c2cccs2)c(C)n1-c1c(C)n(C)n(-c2ccccc2)c1=O
CC(C)NS(=O)(=O)c1ccc(OCC(=O)Nc2ccc3c(c2)OCCO3)cc1
COC(=O)CC1C(C)(C)C(OC(C)=O)C2CC3=C4CC(=O)OC(c5ccoc5)[C@]4(C)CCC3[C@@]1(C)C2=O (stereo partly drawn)
CC(C)(CSc1nncn1/N=C/c1ccco1)NS(=O)(=O)c1ccc(Cl)cc1
Cc1ccccc1NC(=O)c1cc(S(=O)(=O)N2CCOCC2)cs1
CCOC(=O)Cc1csc(NC(=O)CN(C)S(=O)(=O)c2ccc3c(c2)CCC(=O)N3)n1
CS(=O)(=O)c1ccc2nc(NC(=O)C3CCCCC3)sc2c1
Cc1ccc(S(=O)(=O)NC(C)C(=O)Nc2ccccc2C(=O)N2CCCC2)cc1 (stereo not drawn)
CCOc1ccc(NS(=O)(=O)c2ccc(OCC(=O)NCCCOC)cc2)cc1
COc1ccc2c3c1OC1CC(O)C=C[C@@]31CCN(C)C2 (stereo partly drawn)
COc1ccc(NS(=O)(=O)c2ccc(NC(=O)C(C)(C(F)(F)F)C(F)(F)F)cc2)nn1
Cc1ccc(S(=O)(=O)C2(S(=O)(=O)c3ccc(C)cc3)CCCC2)cc1
Clc1ccc(C2[C@H]3CN(CC4CCCCC4)[C@H](c4ccccc4)C34CC2(c2cccnc2)C4)cn1 (stereo partly drawn)
Cc1cccc(NC(=O)CSc2nnc(CCCCCNC(=O)OC(C)(C)C)o2)c1C
Cn1c(Cc2csc(N)n2)nnc1SC/C=C/c1ccccc1
CCOC(=O)Cn1c(=O)oc2cc(S(=O)(=O)N(C)Cc3ccco3)ccc21
CCCCCNC(=O)Cc1ccc(OC)cc1
CCc1ccc(CCC(=O)Nc2ccc(S(N)(=O)=O)cc2)o1
O=C(O)c1ccc(Cl)c(S(=O)(=O)Nc2ccccc2Cl)c1
Cc1ccc(CNC(=O)C2CCCN(S(C)(=O)=O)C2)cc1 (stereo not drawn)
CC(=O)Nc1ccc(NC(=O)CN2CCCC(C)C2)c(Cl)c1 (stereo not drawn)
C=C1C([C@@]2(C)C(OC(C)=O)CC(=O)O[C@@](C)(COC(C)=O)C2CC(=O)OC)C(OC=O)C(OC(=O)C(O)C(C)CC)[C@]2(C)C(c3ccoc3)CC(=O)C12O (stereo partly drawn)
CC(C)C1=CC2=CC[C@@H]3[C@](C)(CO)CCC[C@]3(C)C2CC1 (stereo partly drawn)
CCOC(=O)c1c(-n2cnnn2)sc(C)c1C
CCC(CCC(C)C1CCC2C3CC=C4CC(O)CC[C@@]4(C)C3CC[C@@]12C)C(C)C (stereo partly drawn)
O=C(CC1CCCCC1)Nc1c2c(nn1-c1ccc(F)cc1)CS(=O)(=O)C2
CN(C)CCCCNC(=O)c1ccc(Cc2nc3ccccc3[nH]2)cc1
Cc1ccccc1Nc1nnc(C)c(=O)[nH]1
COC(=O)[C@@H]1C[C@@]2(O)[C@@H](O)[C@@H](O)[C@@H](O)C[C@H]2N1Cc1ccc(C)s1
O=C(OCc1nnc(-c2ccccc2)o1)c1ccc2c(c1)C(=O)N(CCc1ccccc1)C2=O
COc1c(C(C)C)oc2cc3oc(=O)ccc3cc12
COc1ccc(CCC(=O)c2c(O)cc(OC3OC(CO)C(O)C(O)C3O[C@@H]3OC(C)C(O)C(O)C3O)cc2O)cc1O (stereo partly drawn)
CC1(C)C=CC(=O)[C@]2(C)C1CC(=O)[C@]1(C)C2CC[C@@]2(C)C(c3ccoc3)OC(=O)C3OC321 (stereo partly drawn)
C=CCC(NCCCO)c1cccc(OC)c1OC (stereo not drawn)
O=C(COc1ncnc2ccccc12)NC(=O)NCc1ccccc1
Cn1c(N)c(C(=O)COC(=O)c2cc(C(F)(F)F)nc3c(C(F)(F)F)cccc23)c(=O)n(C)c1=O
COC(=O)c1ccc(C23CC4(C2)[C@H](CN(Cc2cccnc2)[C@@H]4c2ccccc2)C3c2ccc(Cl)nc2)cc1 (stereo partly drawn)
CC1(C)OC2CO[C@]3(COS(N)(=O)=O)OC(C)(C)OC3C2O1 (stereo partly drawn)
Cc1nn2c3cc(N4CCOCC4)ccc3nc2c2ccccc12
CC(C)(O)CCC(O)[C@@](C)(O)C1CC[C@]2(O)C3=CC(=O)C4CC(O)C(O)C[C@]4(C)C3CC[C@]12C (stereo partly drawn)
CCCc1nc2c(C)cc(-c3nc4ccccc4n3C)cc2n1Cc1ccc(-c2ccccc2C(=O)O)cc1
COc1cc(=O)[nH]c(=O)n1C(=O)Cc1ccccc1
C/C(=N\O)C1(C)N(O)C(C)(C)C(c2ccc(Br)cc2)=[N+]1[O-] (stereo not drawn)
O=C1OC(C(O)CO)C(O)=C1O (stereo not drawn)
O=C1CCCC(O)=C1C=NCCc1ccccc1
Cc1c(NC(=O)Nc2ccccc2Cl)sc(=S)n1C
Cc1csc(-c2nc3ccccc3n2C)n1
CCOC(=O)C1CCN(C(=O)COc2cc(C)c(Br)c(C)c2)CC1
Cc1noc(C)c1CSc1nc2cc(S(=O)(=O)N3CCOCC3)ccc2o1
Cc1cnc(C(=O)OCC(=O)Nc2ccc(Cl)cc2Cl)cn1
O=C(Nc1cccc(-c2nnc(-c3ccccc3)o2)c1)C1CCCO1 (stereo not drawn)
N#CCC(=O)NC(=O)NCC1CC1
OCCCNCc1ccccn1 0.29% [at 11.5 µM]
CCC(CC)C(=O)Nc1cc(C(=O)OC)cc(C(=O)OC)c1
CCN1CCN(C(=O)c2ccccc2N(C)S(=O)(=O)c2ccc(C)cc2)CC1
O=C(NCc1ccco1)c1cc(-c2cccnc2)nc2ccc(Cl)cc12
CC[C@@H]1Cc2cc(O)ccc2C2=C1c1ccc(O)cc1C[C@H]2CC
O=C(NCc1ccccn1)c1cc2ccccc2oc1=O
CCCCOC(=O)CNc1nnc(SCC(=O)OCC)[nH]c1=O
CCCOc1ccc2c3c(c(=O)oc2c1OCCC)CCC3
Cc1nc2cc(-c3ccc(F)cc3)nn2c(N2CCOCC2)c1C
COc1ccccc1C(=O)C(O)c1ccccc1OC (stereo not drawn)
Cc1cc(NC(=O)CCC(=O)N(c2cccc(F)c2)C(C(=O)NC2CCCC2)c2ccncc2)no1 (stereo not drawn)
O=C(CSc1nc2ncccc2[nH]1)Nc1ccc2c(c1)OCCO2
